USP7 inh: inhibitors of human USP7 deubiquitinase | Ubiquitin carboxyl-terminal hydrolase 7 (Homo sapiens), Q93009 | purified USP7, Ub-rhodamine cleavage fluorescence | inhibition, % at 20 µM | 47,000 compounds, 0.3% hits | AID 1645854, 2021
UCHL1 block: inhibitors of human UCHL1 deubiquitinase; Ubiquitin carboxyl-terminal hydrolase isozyme L1 (Homo sapiens), P09936; purified UCHL1, Ub-rhodamine cleavage fluorescence; inhibition, % at 20 µM; 47,000 compounds, 0.2% hits
Target sequence (P09936 whole entry, looked up): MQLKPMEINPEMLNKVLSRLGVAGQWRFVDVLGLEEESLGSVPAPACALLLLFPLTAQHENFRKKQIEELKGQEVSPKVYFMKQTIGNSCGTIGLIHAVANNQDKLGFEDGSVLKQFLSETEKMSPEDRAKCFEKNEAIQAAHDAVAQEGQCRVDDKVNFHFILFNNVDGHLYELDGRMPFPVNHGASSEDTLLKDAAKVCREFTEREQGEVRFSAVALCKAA
USP10 inh: inhibitors of human USP10 deubiquitinase. Ubiquitin carboxyl-terminal hydrolase 10 (Homo sapiens), Q14694. purified USP10, Ub-rhodamine fluorescence, 60 min. inhibition, % at 20 µM. 47,000 compounds, 1.1% hits
USP8 block: inhibitors of human USP8 deubiquitinase; purified USP8, Ub-rhodamine cleavage fluorescence, 30 min; AID 1645853, 2021; 47,000 compounds, 4.2% hits; Ubiquitin carboxyl-terminal hydrolase 8 (Homo sapiens), P40818; inhibition, % at 20 µM
A number is an active result; 0 = inactive. A selection: hits, their analogues and other compounds. The true share with any hit is near 5%. Rule as the data show it: active = inhibition above about 30%; inactive = the rest.

SMILES	USP7 inh	UCHL1 block	USP10 inh	USP8 block
CCc1nnc2ccc(C(=O)N3CCN(CC)CC3)cn12	0	0	0	0
Cc1ccc(Cn2c(SCc3ccccc3C#N)nc3ccccc3c2=O)cc1	0	0	0	0
CCOc1ccc2nc(C(=O)NC3CCCCCC3)cn2n1	0	0	0	0
CCN1CCc2nc(NC(=O)COc3ccc(Nc4ccccc4)cc3)sc2C1	0	0	0	79
O=C(CNC(=O)c1cc(F)cc(F)c1)Nc1nc2ccccc2[nH]1	0	0	0	35.7
COc1cccc(CC(=O)Nc2cnc(-c3ccc(Cl)cc3)nc2)c1	0	0	0	79
CCCCOc1cccc(C(=O)Nc2ccc(OCC)c3ncccc23)c1	0	0	0	83
COc1ccc(C(c2c[nH]c3ccccc23)c2c[nH]c3ccccc23)cc1O	0	0	0	38
COC(=O)c1ccc(CNC(=O)c2ccc(Oc3ccccc3)cc2)cc1	0	0	0	33.9
CCc1ccc(-n2ccc(=O)c(-c3nc(-c4cccc(F)c4)no3)n2)cc1	0	0	0	33.6
CCOc1ccc2c(c1)c(=O)c(C(=O)c1ccccc1)cn2CC(=O)Nc1ccc(Cl)cc1	0	0	47	93
CC1O[C@@H](OC2[C@H](Oc3cc(O)c4c(c3)OC(c3ccc(O)cc3)CC4=O)O[C@H](CO)[C@@H](O)[C@@H]2O)[C@H](O)[C@H](O)[C@H]1O (stereo partly specified)	0	0	0	0
Cc1ccc(NC(=O)Nc2ccc(C)n(CC(=O)Nc3cccc(C)c3)c2=O)cc1	31	0	53	94
CCOc1ccc(-c2ccc3nnc(SCC(=O)Nc4ccc(F)cc4)n3n2)cc1	0	0	38	78
COc1ccccc1-c1cc(NC(C)=O)c2ncc(-c3ccc(S(C)(=O)=O)cc3)n2c1	0	0	0	69
COc1ccc(C(=O)c2nnn(-c3ccc(OC(F)(F)F)cc3)c2C)cc1	0	0	0	33.2
COc1ccc(CC(=O)Nc2cc(-c3cn4cccnc4n3)ccc2C)cc1	0	0	0	0
Oc1cccc2c(-c3ccc(O)c4c(O)cccc34)ccc(O)c12	0	78	71	98
Cc1ccc(N2CC(c3nnc(NC(=O)CCc4ccccc4)s3)CC2=O)cc1C (stereo unspecified)	0	0	0	0
CCc1cnc(N2CC[C@@H]3CN(C)S(=O)(=O)[C@@H]3CC2)nc1	0	0	0	0
CC(C)(C)c1cc(C(=O)N2CCCCC2c2ccn3ccnc3n2)n[nH]1 (stereo unspecified)	0	0	0	0
CCCCN(CC)c1ncnc2c1sc1nc(-c3ccccc3)c3c(c12)CC(C)(C)OC3	0	0	0	0
O=C(c1cnc2[nH][nH]c(=O)c2c1)c1cc(Cl)cc(Cl)c1O	79	62	87	94
Cc1ccc(-c2cc(=O)n(CC(=O)Nc3ccc(C(C)C)cc3)cn2)cc1	0	0	42	34
COC(=O)c1c(-c2ccccc2)[nH]c(-c2ccccc2)c1C(=O)OC	0	0	0	0
SMILES	USP7 inh	UCHL1 block	USP10 inh	USP8 block
CCc1ccc(N2CC(c3nnc(NC(=O)Cc4ccc(C)cc4)s3)CC2=O)cc1 (stereo unspecified)	0	0	0	0
CCOC(=O)c1cc2c(ccn2C)n1Cc1ccc(C#N)cc1	0	0	0	70.5
Cc1cc(=O)[nH]c(SCC(=O)c2cc(C)n(CCC3=CCCCC3)c2C)c1C#N	0	0	44.7	49.2
Cc1cc(N2CCCC2c2cncc(-c3ncc(C)[nH]3)n2)ncn1 (stereo unspecified)	0	0	0	0
O=C(Nc1ccnn1C1CCCC1)c1cccnc1Oc1ccccc1	0	0	0	0
Cc1ccc(NC(=O)N2CCN(C3=CC4=NC(C)CN4C=N3)CC2)c(C)c1 (stereo unspecified)	0	0	0	0
Cc1ccc(-c2cc(NC(=O)C(C)C)c(=O)n(CC(=O)Nc3ccc(Cl)cc3)n2)cc1	0	0	0	0
Cc1ccc(C(=O)N2CCC3(CC2)CC2(CO3)Nc3ccccc3-n3cccc32)cn1 (stereo unspecified)	0	0	0	67
COc1ccc(CCC(=O)Nc2nnc(C3CC(=O)N(c4ccc(C)cc4)C3)s2)cc1 (stereo unspecified)	0	0	38	0
COc1ccc(-c2cc3nc([C@H](C)NC(=O)Cc4ccccc4C)nn3cn2)cc1	32	0	36	94
O=C(Cc1ccccc1F)N1CCC2(CC1)CC1(CO2)Nc2ccccc2-n2cccc21 (stereo unspecified)	0	0	0	94
CC(C)CC(NC(=O)c1ccc(Cl)cc1Cl)c1nc2ccccc2[nH]1 (stereo unspecified)	0	0	0	89
Cc1cc(NC(=O)CNc2ccccc2F)no1	0	0	0	0
CCC(C(=O)Nc1cccc2nsnc12)c1ccccc1 (stereo unspecified)	0	0	0	37
COc1ccc(NS(=O)(=O)c2ccc(Cl)c(NC(=O)CC(=O)c3ccc([N+](=O)[O-])cc3)c2)cc1	0	0	0	37
CC(C)C(=O)N1CCc2cc(-c3csc(NC(=O)CN4CCc5ccccc5C4)n3)ccc21	0	0	0	50
Cc1c(C(=O)NCC2CCCCC2)nnn1-c1cccc2c1CCN(C1CCOCC1)C2	0	0	0	35.6
COc1ccc(-c2nc3[nH]c(=O)cc(NC(=O)Cc4ccccc4)n3n2)cc1	0	0	0	60
COc1cccc(CC(=O)N2CCC(c3[nH]nc4nccnc34)CC2)c1	0	0	0	0
CCN1C(=O)CCc2cc(NS(=O)(=O)c3ccc(C)c(F)c3)ccc21	0	0	0	0
COc1ccc(CCC(=O)Nc2nnc(C3CC(=O)N(c4ccccc4)C3)s2)cc1 (stereo unspecified)	0	0	34.0	0
CC1CCN(S(=O)(=O)c2cn(CC(=O)Nc3ccc4c(c3)OCO4)cn2)CC1	0	0	0	0
COc1ccc(-c2nc3n(n2)C(CC(=O)Nc2cccc4ccccc24)C(=O)N3)cc1 (stereo unspecified)	0	0	41	51
CC(OC(=O)c1ccc(N2CCCC2=O)cc1)C(=O)Nc1ccc2c(c1)OCCO2 (stereo unspecified)	0	0	0	0
COc1cccc(C(=O)Nc2cc3c4c(c2)CC(=O)N4CCC3)c1	0	0	0	65
SMILES	USP7 inh	UCHL1 block	USP10 inh	USP8 block
O=C(COc1ccc(F)cc1)Nc1cnc(-c2ccc(Cl)cc2)nc1	0	0	0	95
Cn1cc(-c2cnc(N3CCOCC3)nc2)cc1C(=O)NCCc1cccc(F)c1	0	0	0	0
COc1ccccc1-c1noc(-c2nn(-c3ccc(C)cc3)ccc2=O)n1	0	0	0	0
COc1ccc(NC(=O)Cn2cc(C(=O)c3ccc(Cl)cc3)c(=O)c3cc(F)ccc32)cc1	0	0	53	0
O=C(c1ccc(Cl)cc1)N1CCOC(c2ccccc2)C1 (stereo unspecified)	0	0	0	0
COc1cccc(-c2cc3n(C)c(C)c(CCC(=O)NCc4ccco4)c(=O)n3n2)c1	0	0	0	53.4
O=C(Nc1cc(=O)[nH]c2nc(Cc3ccccc3)nn12)c1ccco1	0	0	0	48
